In PubChem BioAssay AID1240 (Sanford-Burnham Center for Chemical Genomics, 2008):
The campaign covered roughly 50,000 compounds. About 800 (1.6%) showed an effect of 50% or more. For the sample, strong results were picked, then their nearest neighbours and some compounds at random.

target: Bcl-2-like protein 10 (Homo sapiens) (UniProt Q9HD36); assay: Phenotype converters, Bcl-B/TR3 peptide binding displacement, primary biochemical FP (AID 1240); details: GST-Bcl-B / FITC-TR3 peptide fluorescence polarization; stronger effect = higher value; compound at 3.75 mg/L;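 further: 0% = Bcl-B with tracer peptide and DMSO and 100% = tracer peptide lacking Bcl-B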
Sequence (Q9HD36 whole entry, looked up): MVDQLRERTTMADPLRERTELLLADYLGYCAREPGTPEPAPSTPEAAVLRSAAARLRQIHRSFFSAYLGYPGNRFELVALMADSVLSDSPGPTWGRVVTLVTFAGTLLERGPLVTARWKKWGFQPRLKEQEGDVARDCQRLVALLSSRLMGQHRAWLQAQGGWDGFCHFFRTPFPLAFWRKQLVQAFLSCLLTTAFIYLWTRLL

Question: For `COc1ccccc1C(=O)Nc1ccc2oc(-c3cccc(C)c3)nc2c1`, which displacement is on record?
Answer: 1.6%

Question: With `O=C1NC(=S)NC(=O)C1=Cc1cn(CCOc2ccc(Br)cc2)c2ccccc12` as the compound, how does the displacement read?
Answer: 9.1%

Question: With `O=C(CCN1C(=O)c2ccccc2C1=O)Nc1ccccc1C(=O)N1CCOCC1` as the compound, how does the displacement read?
Answer: 10%

Question: For `O=C(Nc1ccc(-c2nc3ccccc3s2)cc1)c1cc2ccccc2o1`, which displacement is on record?
Answer: -6.9%

Question: For `O=c1oc2cc(O)ccc2cc1-c1csc(-c2ccc(-c3ccccc3)cc2)n1`, which displacement is on record?
Answer: 116%

Question: Which displacement does the source give for `O=C(Cn1cc(/C=C2\NC(=O)NC2=O)c2ccccc21)Nc1ccccc1` here?
Answer: 7.5%

Question: How did the displacement turn out when `COc1ccc(C2C(C(=O)c3cccs3)=C(O)C(=O)N2c2nncs2)cc1` (configuration not stated) was run?
Answer: 143%

Question: With `O=C(Nc1ccc2c(c1)Cc1ccccc1-2)c1cc2ccccc2o1` as the compound, how does the displacement read?
Answer: 134%

Question: With `CC(=O)c1cccc(NC(=O)/C(=C\c2cccnc2)NC(=O)c2ccccc2)c1` as the compound, how does the displacement read?
Answer: -5.3%

Question: `O=C(CCN1C(=O)/C(=C/c2ccc(F)cc2)SC1=S)Nc1cc([N+](=O)[O-])ccc1O` was tested. Which displacement did it give?
Answer: 25.6%

Question: For `CCOc1ccc(/C=C(/C#N)c2nc(-c3ccc(Br)cc3)cs2)c(OCC)c1`, which displacement is on record?
Answer: 38.9%

Question: For `COc1ccc(C(=O)Nc2ccc(N(C)C)cc2)cc1`, which displacement is on record?
Answer: 6%

Question: `CNc1c(Cl)c(Cl)c(Cl)c2c1C(=O)c1ccccc1C2=O` was tested. Which displacement did it give?
Answer: 11.2%

Question: With `COc1ccc(C(CC(=O)c2ccc(C)cc2)Nc2ccc(I)cc2)cc1OC` (configuration not stated) as the compound, how does the displacement read?
Answer: -7%

Question: Which displacement does the source give for `O=CN1N=C(c2ccccc2)CC1(O)C(F)(F)F` (configuration not stated) here?
Answer: 13.4%

Question: `NC1=NC(=O)/C(=C/c2ccc(Cl)cc2)S1` was tested. Which displacement did it give?
Answer: 57.4%

Question: `C=CCc1cccc2cc(C(=O)Nc3ccc(CC)cc3)c(=O)oc12` was tested. Which displacement did it give?
Answer: 8.6%

Question: How did the displacement turn out when `CN1C(=O)/C(=C\c2ccccc2OCCOc2ccc(Br)cc2)SC1=S` was run?
Answer: 2.3%

Question: How did the displacement turn out when `O=C(/C=C/c1ccc(Cl)cc1)Nc1ccc(-c2nc3ccccc3o2)c(O)c1` was run?
Answer: -0.3%

Question: Which displacement does the source give for `COc1ccc(C(=O)/C=C\Nc2ccc(Cl)cn2)cc1` here?
Answer: -23.9%

Question: How did the displacement turn out when `C=CCc1ccccc1OCCn1cc(C=C2C(=O)NC(=S)NC2=O)c2ccccc21` was run?
Answer: 53.6%

Question: For `COc1ccc(N(CC(=O)N2CCN(c3ccccc3OC)CC2)S(=O)(=O)c2ccccc2)c(OC)c1`, which displacement is on record?
Answer: 8.6%

Question: Which displacement does the source give for `O=c1oc(-c2ccccc2Cl)nc2ccc(-c3ccc4nc(-c5ccccc5Cl)oc(=O)c4c3)cc12` here?
Answer: 11.6%

Question: How did the displacement turn out when `N#C/C(=C/c1ccccc1)C(=O)Nc1ccc(Cl)c(Cl)c1` was run?
Answer: 1.5%

Question: Which displacement does the source give for `Nc1c(C(=O)C2CC2)sc2nc(-c3cccs3)cc(C(F)(F)F)c12` here?
Answer: 52.1%

Question: Which displacement does the source give for `O=C(O)CCCCCN1C(=O)C(O)=C(C(=O)/C=C/c2ccccc2)C1c1ccccc1Cl` (configuration not stated) here?
Answer: -7.2%

Question: `O=C(Nc1ccccc1F)c1cncc(Br)c1` was tested. Which displacement did it give?
Answer: 3.9%

Question: How did the displacement turn out when `CC(=O)N=c1cccc(NC(C)=O)n1O` was run?
Answer: 5.8%

Question: How did the displacement turn out when `O=C1C2ON(c3ccccc3)C(c3ccccc3)C2C(=O)N1Cc1ccccc1` (configuration not stated) was run?
Answer: 5.9%

Question: With `CCOC(=O)C1=C(C)N=c2s/c(=C/c3ccc(I)o3)c(=O)n2C1c1ccccc1OC` (configuration not stated) as the compound, how does the displacement read?
Answer: 14.5%

Question: For `CC(=O)NC1=NC(=O)/C(=C\c2sccc2C)S1`, which displacement is on record?
Answer: 98.2%

Question: Which displacement does the source give for `N#C/C(=C\c1ccc(-c2ccc(Cl)c(Cl)c2)o1)c1ccccc1` here?
Answer: 135%
